Molecules are shown by their SMILES. Results filed as inconclusive are left out. Values without a mark were called inactive. Calls of active or inactive are those of the source. The call rests on the fitted dose curve; in most records, active means well fitted cell-killing curve with a large enough effect; inconclusive means small, poorly fitted or top-dose-only effect, or effect the other way; inactive means no such curve, though single readings can be large or run the other way.
Potency means the concentration at half of the fitted maximal effect.

This test is described as follows: Quantitative High-Throughput drug screen in 47 multiple myeloma cell lines against the NCATS MIPE library collection: KHM11_PLB cell viability assay (AID 1918962). Further: nearly all actives have a fitted effect of over 35% in size. To be noted: KHM11 myeloma cell viability, CellTiter-Glo ATP luminescence, 48 h; series mostly up to 45.8 µM; viability, % of DMSO control: at the top concentration. The text has this:
PI: Beverly A. Mock Ph.D.
Laboratory of Cancer Biology and Genetics,
Center for Cancer Research, National Cancer Institute,
National Institute of Health, Bethesda, Maryland
Drug resistance and disease progression are common in multiple myeloma (MM) patients, underscoring the need for new therapeutic combinations. […] We hypothesized that effective combinations would reduce MYC expression and enhance p16 activity. […] These preclinical data identify potentially useful drug combinations for evaluation in drug-resistant MM and reveal potential mechanisms of combined drug sensitivity.
Described herein is the primary MIPE qHTS used to cherrypick compounds. Validated compounds were then further tested for potential synergistic activiy.
[1] Peat TJ, Gaikwad SM, Dubois W, Gyabaah-Kessie N, Zhang S, Gorjifard S, Phyo Z, Andres M, Hughitt VK, Simpson RM, Miller MA, Girvin AT, Taylor A, Williams D, D'Antonio N, Zhang Y, Rajagopalan A, Flietner E, Wilson K, Zhang X, Shinn P, Klumpp-Thomas C, McKnight C, Itkin Z, Chen L, Kazandijian D, Zhang J, Michalowski AM, Simmons JK, Keats J, Thomas CJ, Mock BA. Drug combinations identified by high-throughput screening promote cell cycle transition and upregulate Smad pathways in myeloma. Cancer Lett. 2023 Aug 1;568:216284. doi: 10.1016/j.canlet.2023.216284. Epub 2023 Jun 24. PMID: 37356470; PMCID: PMC10408729.
SEQUENCE No. (e.g., 1, 2, 3, etc.); […] (e.g., Cells, Incubation, Reagent, etc.); VALUE and DESCRIPTION.
1; Cells; 5 uL; white, solid bottom 1536-well Greiner assay plate.
2; Compounds; 23 nL; Kalypsis pin tool (Wako USA) equipped with a 1536-well pin head to transfer to the assay plates.
3; Incubation; 48 hours; 37C incubation.
4; Reagent;5uL; CellTiter Glo (Promega).
5; Detector; 425V; Luminescence; Viewlux PerkinElmer.
NOTES (numbers refer to Sequence numbers above)
1. The cell-based screening methods employed in this study were like those previously published. Briefly, the corresponding myeloma cell lines were screened in 1,536-well plates with 500 cells, 5-uL per well for inhibition of cell viability (assessed by measuring ATP levels with CellTiterGlo).
2. NCATS MIPE 4.0 library of approved and investigational drugs were added using the Kalypsis pin tool. Wells treated with DMSO only for 100% viability and media only wells for 0% viability were used as controls.
3. The assay plates were covered and incubated for 48 hours in a 37C, 5% CO2 incubator with controlled humidity.
4. After 48 hours, CellTilter-GloTM luminescent substrate mix (Promega) reagent was added to the assay plate and plates we incubated for 5 min at room temperature.
5. Signal was measured as median relative luminescence units on a ViewLux (PerkinElmer) multiplate reader.
[1] Heske CM, Davis MI, Baumgart JT, Wilson K, Gormally MV, Chen L, Zhang X, Ceribelli M, Duveau DY, Guha R, Ferrer M, Arnaldez FI, Ji J, Tran HL, Zhang Y, Mendoza A, Helman LJ, Thomas CJ. Matrix Screen Identifies Synergistic Combination of PARP Inhibitors and Nicotinamide Phosphoribosyltransferase (NAMPT) Inhibitors in Ewing Sarcoma. Clin Cancer Res. 2017 Dec 1;23(23):7301-7311. doi: 10.1158/1078-0432.CCR-17-1121. Epub 2017 Sep 12. PMID: 28899971; PMCID: PMC6636827.
In general terms: Cellular ATP, detected with luciferase, serves as a proxy for viable cell number.
As for `COC1(CS(=O)c2ccccc2)CCN(CCc2c[nH]c3ccc(F)cc23)CC1` (stereo not drawn), the “viability, % of DMSO control” value was 108%. Still for that read-out and setting: to `COc1ccc(C(=O)c2c(C)n(CCN3CCOCC3)c3ccccc23)cc1` belongs 144%. On to `C[C@@H]1[C@@H](C(=O)C[C@H]2O[C@@H]3O[C@]4(C)CC[C@@H]5[C@H](C)CC[C@@H]([C@H]2C)[C@@]35OO4)O[C@@H]2O[C@]3(C)CC[C@H]4[C@H](C)CC[C@@H]1[C@@]24OO3`, for which the Potency is 0.332 µM (active). Take `Cc1sc2c(c1C)C(c1ccc(Cl)cc1)=N[C@@H](CC(=O)OC(C)(C)C)c1nnc(C)n1-2`: the Potency is 0.0083 µM (active). As to `CNCC(O)c1ccc(O)cc1` (stereo not drawn), the “viability, % of DMSO control” value was 91.3%. Still for that read-out and setting: to `CN(C)[C@@H]1C(=O)C(C(N)=O)=C(O)[C@@]2(O)C(=O)C3=C(O)c4c(O)cccc4[C@@](C)(O)[C@H]3C[C@@H]12` belongs 106%; to `CC(C)CC(N(C)C)C1(c2ccc(Cl)cc2)CCC1` (stereo not drawn), 106%; to `Cc1cccc(C)c1NC(=O)CN1CCCC1=O`, 99.2%. The same measure, in the same setting: then `C#CCN(C)[C@H](C)Cc1ccccc1`, with 80.3%. Consider `Fc1ccc(C(OCCN2CCN(CCCc3ccccc3)CC2)c2ccc(F)cc2)cc1`, for which the Potency is 13.2 µM (active). Same read-out and setting: to `N[C@@H](Cc1ccc(N(CCCl)CCCl)cc1)C(=O)O` belongs 20.9 µM (active). Regarding `O=c1[nH]c2ccccc2n1CCCN1CCC(n2c(=O)[nH]c3cc(Cl)ccc32)CC1`, the “viability, % of DMSO control” value was 148%. Consider `CNC(=O)c1ccc(N2C(=S)N(c3ccc(C#N)c(C(F)(F)F)c3)C(=O)C23CCC3)cc1F`, for which the Potency is 33.2 µM (active). On to `C[C@@H]1O[C@@H](O[C@H]2C[C@@H](O)[C@]3(CO)[C@H]4[C@H](O)C[C@]5(C)[C@@H](C6=CC(=O)OC6)CC[C@]5(O)[C@@H]4CC[C@]3(O)C2)[C@H](O)[C@H](O)[C@H]1O`, for which the Potency was 0.0372 µM (active).

On to `CC(O)(CS(=O)(=O)c1ccc(F)cc1)C(=O)Nc1ccc(C#N)c(C(F)(F)F)c1` (stereo not drawn), for which the Potency is 1.87 µM (active). As to `CN1CCN(C(=O)O[C@H]2c3nccnc3C(=O)N2c2ccc(Cl)cn2)CC1`, the “viability, % of DMSO control” value is 104%. `COC[C@H]1OC(=O)c2coc3c2[C@@]1(C)C1=C(C3=O)C2CCC(=O)[C@@]2(C)C[C@H]1OC(C)=O` (stereo partly drawn): the Potency is 3.32 µM (active). Consider `CNC(=O)N1N=C(c2ccc(N)cc2)c2cc3c(cc2CC1C)OCO3` (stereo not drawn), for which the Potency is 2.96 µM (active).

The record behind these values is PubChem BioAssay (NCATS).
